According to the supplement of paper PMC10503962:

The compounds below were run on Trichuris muris adult worms (assay: mean motility score (Paragon pixel variance) of adult worms (arbitrary units); higher = more motile worms, i.e. less anthelmintic effect; extreme values may be limits of the assay). Conditions: 100 µM; 24 h.
In short: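 Adult Trichuris muris worms were collected from infected NOD SCID mice and placed one per well in 96-well plates containing 100 μL RPMI-1640 with antibiotics and drug at 100 μM (1% v/v DMSO), then incubated for 24 h at 37°C and 5% CO2. Each plate was filmed on an automated phenotyping platform, capturing 200 frames 100 ms apart. The motility score came from Paragon pixel-variance analysis and was averaged over replicate wells. Every drug was tested with three worms in three wells on three separate occasions, alongside vehicle and positive controls.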
Compound Nc1ccc(S(N)(=O)=O)cc1 [sulfanilamide] has a mean motility score of 2370.
CCCCC1=NC2(CCCC2)C(=O)N1Cc1ccc(-c2ccccc2-c2nn[nH]n2)cc1 [irbesartan] was tested, and the mean motility score was 2360.
OCCN1CCN(CCCN2c3ccccc3Sc3ccc(Cl)cc32)CC1 [perphenazine] showed a mean motility score of 175.
Compound Cc1ccc(Nc2nccc(N(C)c3ccc4c(C)n(C)nc4c3)n2)cc1S(N)(=O)=O [pazopanib] has a mean motility score of 1830.
With Oc1ncnc2[nH]ncc12 [allopurinol] the mean motility score was 4000.
N#CC[C@H](C1CCCC1)n1cc(-c2ncnc3[nH]ccc23)cn1 [ruxolitinib] gave a mean motility score of 3070.
CC(C)(C)c1ccc(C(O)CCCN2CCC(C(O)(c3ccccc3)c3ccccc3)CC2)cc1 (stereo not drawn) [terfenadine] was tested, and the mean motility score was 1.
O=C(O)COc1ccc(C(=O)c2cccs2)c(Cl)c1Cl [ticrynafen] was tested, and the mean motility score was 3440.
CC(=O)Nc1cccc(-n2c(=O)n(C3CC3)c(=O)c3c(Nc4ccc(I)cc4F)n(C)c(=O)c(C)c32)c1 [trametinib] showed a mean motility score of 2980.
In the case of CC(=O)Nc1ccc(O)cc1 [acetaminophen], the mean motility score was 2180.
C[C@@H]1C[C@H]2[C@@H]3CCC4=CC(=O)C=C[C@]4(C)[C@@]3(F)[C@@H](O)C[C@]2(C)[C@@]1(O)C(=O)CO [dexamethasone] gave a mean motility score of 1780.
CN1CCC[C@H]1c1cccnc1 [nicotine] gave a mean motility score of 0.
COc1ccc(/C=C/C(=O)Nc2ccccc2C(=O)O)cc1OC [tranilast] gave a mean motility score of 1720.
Compound Cc1cc2c(s1)Nc1ccccc1N=C2N1CCN(C)CC1 [olanzapine] has a mean motility score of 454.
Work on CN1CCC(=C2c3ccccc3C=Cc3ccccc32)CC1 [cyproheptadine] yielded a mean motility score of 417.
In the case of N[C@@H]1CONC1=O [cycloserine], the mean motility score was 3930.
CCN(CC)CCOC(=O)c1ccc(N)cc1.Cl [procaine hydrochloride] showed a mean motility score of 3750.
For CC(C)O [isopropyl alcohol], the mean motility score was 2760.
COC(=O)c1ccc2c(c1)NC(=O)/C2=C(\Nc1ccc(N(C)C(=O)CN2CCN(C)CC2)cc1)c1ccccc1 [nintedanib] was tested, and the mean motility score was 3140.
CSc1ccc(C(=O)c2nc(O)[nH]c2C)cc1 [enoximone] was tested, and the mean motility score was 1970.
With CCCC(=O)O[C@]1(C(=O)COC(C)=O)CC[C@H]2[C@@H]3C[C@H](F)C4=CC(=O)C=C[C@]4(C)[C@@]3(F)[C@@H](O)C[C@@]21C [difluprednate] the mean motility score was 3520.
COc1cc(C(=O)NS(=O)(=O)c2ccccc2C)ccc1Cc1cn(C)c2ccc(NC(=O)OC3CCCC3)cc12 [zafirlukast] was tested, and the mean motility score was 0.
With CC(C)(C)c1nc(-c2cccc(NS(=O)(=O)c3c(F)cccc3F)c2F)c(-c2ccnc(N)n2)s1 [dabrafenib] the mean motility score was 6.
COC1=C(OC)C(=O)C(C/C=C(\C)CC/C=C(\C)CC/C=C(\C)CC/C=C(\C)CC/C=C(\C)CC/C=C(\C)CC/C=C(\C)CC/C=C(\C)CC/C=C(\C)CCC=C(C)C)=C(C)C1=O [ubidecarenone] gave a mean motility score of 2770.
Cc1ncc([N+](=O)[O-])n1CC(C)O (stereo not drawn) [secnidazole] gave a mean motility score of 2540.
For Nc1ccc(S(=O)(=O)NC(=O)c2ccccc2)cc1 [sulfabenzamide], the mean motility score was 4050.
In the case of C[C@H](CS)C(=O)N1CCC[C@H]1C(=O)O [captopril], the mean motility score was 3330.
Work on CNC(=O)c1cc(Oc2ccc(NC(=O)Nc3ccc(Cl)c(C(F)(F)F)c3)cc2)ccn1 [sorafenib] yielded a mean motility score of 781.
With COC(=O)CCC(=O)CN.Cl [methyl aminolevulinate hydrochloride] the mean motility score was 2550.
With NC(=O)N1c2ccccc2C=Cc2ccccc21 [carbamazepine] the mean motility score was 3020.
C[C@@H]1CN(c2c(F)c(N)c3c(=O)c(C(=O)O)cn(C4CC4)c3c2F)C[C@H](C)N1 [sparfloxacin] gave a mean motility score of 3980.
Cl.Cl.NCCc1c[nH]cn1 [histamine dihydrochloride] showed a mean motility score of 2750.
In the case of COc1cc2c(Nc3ccc(Br)cc3F)ncnc2cc1OCC1CCN(C)CC1 [vandetanib], the mean motility score was 0.
Work on CC(=O)c1c(C)c2cnc(Nc3ccc(N4CCNCC4)cn3)nc2n(C2CCCC2)c1=O [palbociclib] yielded a mean motility score of 1970.
c1ccc(-c2ccc(C(c3ccccc3)n3ccnc3)cc2)cc1 (stereo not drawn) [bifonazole] showed a mean motility score of 20.
O=C(CCCCCCC(=O)Nc1ccccc1)NO [vorinostat] showed a mean motility score of 1260.
Compound NCCc1ccc(O)c(O)c1 [dopamine] has a mean motility score of 3440.
CN1CCCN=C1COC(=O)C(O)(c1ccccc1)C1CCCCC1.Cl (stereo not drawn) [oxyphencyclimine hydrochloride] was tested, and the mean motility score was 3070.
